# In PubChem BioAssay (NCATS):
# Records with an inconclusive call do not appear. Where a call stands in place of a potency, no number is given. Activity calls are given as the source filed them. Calls come from the whole dose curve; as a rule, active = well fitted inhibition curve with a large enough effect; inconclusive = small, poorly fitted or top-dose-only effect; inactive = no such curve, though single readings can be large or run the other way.
# Assay: Primary qHTS for small molecule stabilizers of the endoplasmic reticulum resident proteome: Secreted ER Calcium Modulated Protein (SERCaMP) assay (AID 1508630)
# Settings: SH-SY5Y GLuc-SERCaMP (Gaussia luciferase released on ER calcium loss) secretion, thapsigargin, luminescence; series mostly up to 38.4 µM
# Procedure, shortened: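 The SH-SY5Y reporter protocol was run at 3 concentrations up to 38.3 uM (primary) or 11 concentrations (follow-up): 16 h compound, 100 nM thapsigargin for 4 h, then extracellular luciferase luminescence.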
row,Compound,Potency
1,CC1=CC2C(C)(C)CC(=O)C[C@]2(C)CC1COc1ccc2c(c1)CC(=O)C=C2 (stereo partly drawn),inactive
2,Cc1cc(O)c2c(c1O)C(=O)C(O)=C(O)C2=O,inactive
3,CC1(O)/C=C\C=C(\CO)C2CC(C)(C)C2(O)CC1 (stereo not drawn),inactive
4,C[C@@H](CN(C)C[C@H]1C(=O)O[C@@H]2C[C@@]3(C)CCC[C@]4(CO4)C3CC21)[C@H](O)c1ccccc1 (stereo partly drawn),inactive
5,CCOC(=O)c1ncc2[nH]c3cccc(OC(C)C)c3c2c1C,inactive
6,COC1=C[C@@H](C)C2CC3OC(=O)C[C@H]4C(C)=C(OC)C(=O)C([C@@]2(C)C1=O)[C@@]34C (stereo partly drawn),inactive
7,COc1cc(C2=N/C(=C\c3ccccc3)C(=O)O2)cc(OC)c1OC,inactive
8,O=c1ccc2ccc(O[C@@H]3O[C@H](CO)[C@@H](O)[C@H](O)[C@H]3O)c(O)c2o1,inactive
9,CC(C)=CCCC1=CC[C@H](C(=O)O)[C@H](C(=O)O)C1,inactive
10,COc1cc(/C=C/C(=O)c2c(O)cc(C)oc2=O)ccc1O,inactive
11,CC(=O)Nc1ccccc1C(=O)C(=O)O,inactive
12,Cc1cn(C2OC[C@@H](O)[C@@H]2CO)c(=O)[nH]c1=O (stereo partly drawn),inactive
13,COc1cc(C/C=C\c2ccccc2)c(OC)cc1O,inactive
14,CC1=CC2C(=O)c3cccc(O)c3C(=O)C2C(O)=C1 (stereo not drawn),inactive
15,CC1CCC(C(C)[C@H]2CCC3C4CC(=O)C5C[C@@H](O)CC[C@]5(C)C4CC[C@@]32C)=NC1 (stereo partly drawn),inactive
16,COc1cc2c(cc1OC)C1N(CC2)C(=O)CCC12C(=O)CCCC2=O (stereo not drawn),inactive
17,COc1c2c(nc3occc13)C(CC=C(C)C)(OC)C(=O)C=C2 (stereo not drawn),inactive
18,C/C=C/c1ccc(OC(C)[C@@H](O)c2ccc(O)c(OC)c2)c(OC)c1 (stereo partly drawn),inactive
19,C=C(C)C(=O)OC[C@@H]1CCC[N@+]2(C)CCCCC12 (stereo partly drawn),inactive
20,O=C1CC(c2ccc(O[C@@H]3OC(CO)[C@@H](O)C(O)C3O)cc2)Oc2cc(O)ccc21 (stereo partly drawn),inactive
21,COc1c2ccoc2nc2c(OC)c(O[C@@H]3O[C@H](C)[C@@H](O)[C@@H](O)[C@H]3O)ccc12,inactive
22,COc1ccccc1/C=C\C(=O)OC[C@@H]1CCCN2CCCC[C@H]12,inactive
23,C/C(Nc1ccc2oc(=O)ccc2c1)=C1/C(=O)CC2[C@@H]1C2(C)C (stereo partly drawn),inactive
